In PubChem BioAssay (EPA / NIEHS):
“And” between values parts separate entries of the source, which are not always exact repeats. Equal values may be shown once. Records with an inconclusive call do not appear. Some compounds were tested as several samples or in several runs, with calls that do not always agree. The source made the active and inactive calls. Rule for the calls, unless noted: active = hit-call score of the fitted dose curve at least 0.9, where 1 is the maximum; inactive = score below 0.9.

Assays:
[1] = read-out: Interleukin-8 (IL8), CXCL8 (gene 3576); assay: BSK_3C_IL8: BioMAP Diversity Plus: 3C Assay for Interleukin-8 (IL8) Biomarker Activity (AID 2283020); conditions: primary human endothelial cells (HUVEC); actives raise or lower the signal
Outline: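 Human vascular endothelial cells (umbilical vein) in the 3C system; IL-8 level detected by ELISA at 24 h post-dose, with DMSO as baseline.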

[2] = read-out: Monokine induced gamma interferon (MIG), CXCL9 (gene 4283); assay: BSK_3C_MIG: BioMAP Diversity Plus: 3C Assay for Monokine induced gamma interferon (MIG) Biomarker Activity (AID 2283021); conditions: primary human endothelial cells (HUVEC); actives raise or lower the signal
Outline: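 After 24 h of treatment, human umbilical vein endothelial cultures (3C system) had their MIG biomarker level determined by ELISA, with DMSO serving as negative control.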

[3] = BSK_3C_SRB: Viability Assessment in the BioMAP Diversity Plus: 3C Assay (AID 2283023); conditions: primary human endothelial cells (HUVEC);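 note: fitted both ways against DMSO so a hit may be signal rise or drop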
Outline: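 Primary human umbilical vein endothelial cells in the 3C system were read 24 h after compound dosing. Total protein was stained with 0.1% sulforhodamine B after 10% TCA fixation and read at 560 nm, with bidirectional fitting against DMSO as baseline.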

[4] = read-out: Matrix Metallopeptidase 1 (MMP1), MMP1 (gene 4312); assay: BSK_BE3C_MMP1: BioMAP Diversity Plus: BE3C Assay for Matrix Metallopeptidase 1 (MMP1) Biomarker Activity (AID 2283024); conditions: primary human bronchial epithelial cells; actives raise or lower the signal
Outline: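 Dose cells, wait 24 h, run MMP1 ELISA; cells are human bronchial epithelial primaries. Both increases and decreases relative to DMSO counted.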

[5] = BSK_3C_Vis: BioMAP Diversity Plus: 3C Assay for Morphology Visualization (AID 2283025); conditions: primary human endothelial cells (HUVEC);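 note: fitted both ways so gain or loss versus DMSO counts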
Outline: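 Endothelial cells from human umbilical vein were treated with test chemicals for 24 h and inspected by light microscopy for changes in cell conformation.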

[6] = read-out: Pselectin, SELP (gene 6403); assay: BSK_4H_Pselectin: BioMAP Diversity Plus: 4H Assay for Pselectin Biomarker Activity (AID 2283026); conditions: primary human endothelial cells (HUVEC); actives raise or lower the signal
Outline: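 Human vascular endothelium from umbilical vein; P-selectin measured by ELISA at 24 h post-dose, with cytotoxicity checked by sulforhodamine B total-protein staining in parallel cultures (0.1% SRB after 10% TCA fixation, read at 560 nm).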

[7] = BSK_4H_SRB: Viability Assessment in the BioMAP Diversity Plus: 4H Assay (AID 2283027); conditions: primary human endothelial cells (HUVEC);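 note: cells exposed to compound for 24 h before staining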
Outline: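 Human umbilical vein endothelial cells, 24 h after chemical dosing; total protein measured by 0.1% sulforhodamine B staining after 10% TCA fixation, read at 560 nm. Bidirectional fitting against DMSO.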

[8] = BSK_BE3C_SRB: Viability Assessment in the BioMAP Diversity Plus: BE3C Assay (AID 2283028); conditions: primary human bronchial epithelial cells
Outline: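 Human primary bronchial epithelial cells were exposed to test chemicals for 24 h. Total protein in parallel cultures was then measured by staining with 0.1% sulforhodamine B after 10% TCA fixation, with absorbance read at 560 nm. Activity was fitted bidirectionally against DMSO.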

[9] = read-out: Thrombomodulin, THBD (gene 7056); assay: BSK_3C_Thrombomodulin: BioMAP Diversity Plus: 3C Assay for Thrombomodulin Biomarker Activity (AID 2283029); conditions: primary human endothelial cells (HUVEC); actives raise or lower the signal
Outline: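 Thrombomodulin ELISA, human primary HUVEC, 24 h post-dose; data fitted in both directions relative to DMSO.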

[10] = read-out: Urokinase-type plasminogen activator receptor (uPAR), PLAUR (gene 5329); assay: BSK_4H_uPAR: BioMAP Diversity Plus: 4H Assay for Urokinase-type plasminogen activator receptor (uPAR) Biomarker Activity (AID 2283030); conditions: primary human endothelial cells (HUVEC); actives raise or lower the signal
Outline: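 Primary human umbilical vein endothelial cells were exposed to chemical for 24 h before cell-surface uPAR was quantified by ELISA. Activity was fitted bidirectionally against the DMSO negative control baseline.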

[11] = read-out: Vascular endothelial growth factor receptor 2 (Homo sapiens) (UniProt P35968); assay: BSK_4H_VEGFRII: BioMAP Diversity Plus: 4H Assay for Vascular endothelial growth factor receptor 2 (VEGFR2) Biomarker Activity (AID 2283031); conditions: primary human endothelial cells (HUVEC); actives raise or lower the signal
Outline: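 Primary human umbilical vein endothelial cells in the BioMAP 4H system were dosed with test chemical, and 24 h later VEGFRII was measured by ELISA. Activity was fitted bidirectionally against DMSO as negative control and baseline.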

[12] = read-out: Human Leukocyte Antigen - DR isotype (HLADR), HLA-DRA (gene 3122); assay: BSK_BE3C_HLADR: BioMAP Diversity Plus: BE3C Assay for Human Leukocyte Antigen - DR isotype (HLADR) Biomarker Activity (AID 2283032); conditions: primary human bronchial epithelial cells; actives raise or lower the signal
Outline: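 Signal came from an ELISA for HLA-DR in human bronchial epithelial primary cells harvested 24 h after treatment; gain- and loss-of-signal fitting used DMSO controls as reference.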

[13] = read-out: Vascular cell adhesion molecule 1 (VCAM1), VCAM1 (gene 7412); assay: BSK_4H_VCAM1: BioMAP Diversity Plus: 4H Assay for Vascular cell adhesion molecule 1 (VCAM1) Biomarker Activity (AID 2283033); conditions: primary human endothelial cells (HUVEC); actives raise or lower the signal;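 note: cell-surface VCAM-1 protein measured by ELISA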
Outline: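 Endpoint derived from bidirectional fitting against DMSO controls of VCAM-1 ELISA signal in umbilical vein endothelial cells sampled at 24 h following treatment.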

[14] = read-out: Interferon-gamma inducible Protein 10 (IP10), CXCL10 (gene 3627); assay: BSK_BE3C_IP10: BioMAP Diversity Plus: BE3C Assay for Interferon-gamma inducible Protein 10 (IP10) Biomarker Activity (AID 2283034); conditions: primary human bronchial epithelial cells; actives raise or lower the signal
Outline: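 Using primary human bronchial epithelial cultures, the assay captures IP-10 by ELISA one day (24 h) after exposure. Parallel SRB staining of total protein flags overt cytotoxicity. Fits run bidirectionally relative to DMSO.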

[15] = read-out: Monokine induced gamma interferon (MIG), CXCL9 (gene 4283); assay: BSK_BE3C_MIG: BioMAP Diversity Plus: BE3C Assay for Monokine induced gamma interferon (MIG) Biomarker Activity (AID 2283035); conditions: primary human bronchial epithelial cells; actives raise or lower the signal;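 note: MIG protein measured by ELISA in BE3C cultures after 24 h of dosing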
Outline: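 Primary human bronchial epithelial cells treated for 24 h; MIG levels measured by ELISA, fitted bidirectionally versus DMSO. Parallel SRB total-protein staining assessed cytotoxicity.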

[16] = read-out: Transforming growth factor beta 1 (TGFb1), TGFB1 (gene 7040); assay: BSK_BE3C_TGFb1: BioMAP Diversity Plus: BE3C Assay for Transforming growth factor beta 1 (TGFb1) Biomarker Activity (AID 2283036;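 note: TGF-b1 protein level measured by ELISA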); conditions: primary human bronchial epithelial cells; actives raise or lower the signal
Outline: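 In this human primary bronchial epithelial system, an ELISA quantified TGF-b1 one day after dosing. Endpoint changes in either direction were fitted relative to DMSO.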

[17] = read-out: Plasminogen activator inhibitor-1 (PAI1), SERPINE1 (gene 5054); assay: BSK_BE3C_PAI1: BioMAP Diversity Plus: BE3C Assay for Plasminogen activator inhibitor-1 (PAI1) Biomarker Activity (AID 2283037); conditions: primary human bronchial epithelial cells; actives raise or lower the signal
Outline: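 PAI-1 biomarker levels in treated human bronchial epithelial cells are determined by ELISA at 24 h. Both increases and decreases relative to DMSO are fitted.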

[18] = read-out: urokinase plasminogen activator (uPA), PLAU (gene 5328); assay: BSK_BE3C_uPA: BioMAP Diversity Plus: BE3C Assay for urokinase plasminogen activator (uPA) Biomarker Activity (AID 2283038); conditions: primary human bronchial epithelial cells; actives raise or lower the signal
Outline: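 Human primary bronchial epithelial cells were exposed to chemical for 24 h, then uPA levels were measured by ELISA. Responses were fitted bidirectionally against DMSO as negative control and baseline. Parallel SRB staining of total protein gauged overt cytotoxicity.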

[19] = read-out: Urokinase-type plasminogen activator receptor (uPAR), PLAUR (gene 5329); assay: BSK_BE3C_uPAR: BioMAP Diversity Plus: BE3C Assay for Urokinase-type plasminogen activator receptor (uPAR) Biomarker Activity (AID 2283039); conditions: primary human bronchial epithelial cells; actives raise or lower the signal;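 note: cells exposed to compound for one day before measurement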
Outline: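 A uPAR ELISA serves as the readout, taken 24 h after treating primary human bronchial epithelial cells. Responses in either direction are fitted against DMSO, which defines baseline activity.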

[20] = biological target: human Vitamin D Receptor (VDR), VDR (gene 7421) (UniProt P11473); assay: ATG_VDR_TRANS: Attagene TRANS-FACTORIAL HepG2 Assay for human Vitamin D Receptor (VDR) (AID 2283022; active = hit-call score of the fitted dose curve at least 0.9, where 1 is the maximum)
Outline: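 HepG2 cells were transiently transfected with multiple GAL4-UAS reporter units, so signal reflects exogenous chimeric receptor-Gal4 activity. After 24 h compound exposure, reporter mRNA was measured by RT-PCR, fluorescent labelling and capillary electrophoresis, fitted for gain of signal versus DMSO.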

Measured: AC50

human Vitamin D Receptor (VDR), VDR (gene 7421), sequence (P11473 whole entry, looked up, the tested form may be a part): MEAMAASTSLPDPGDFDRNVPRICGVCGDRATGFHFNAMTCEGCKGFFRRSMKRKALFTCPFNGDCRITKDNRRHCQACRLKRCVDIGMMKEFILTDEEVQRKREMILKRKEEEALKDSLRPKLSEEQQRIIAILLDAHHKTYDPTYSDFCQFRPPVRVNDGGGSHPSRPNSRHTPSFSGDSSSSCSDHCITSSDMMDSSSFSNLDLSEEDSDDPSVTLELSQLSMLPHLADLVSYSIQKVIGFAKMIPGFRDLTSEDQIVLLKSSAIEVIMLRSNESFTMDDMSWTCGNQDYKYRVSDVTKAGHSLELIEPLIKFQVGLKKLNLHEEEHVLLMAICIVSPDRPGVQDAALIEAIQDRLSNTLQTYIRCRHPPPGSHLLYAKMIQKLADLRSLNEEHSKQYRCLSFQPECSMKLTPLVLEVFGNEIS

CC(c1cc(C(C)(C)C)cc(C(C)(C)C)c1O)c1cc(C(C)(C)C)cc(C(C)(C)C)c1O
inactive: [1] | [2] | [3] | [4] | [5] | [7] | [8] | [9] | [10] | [11] | [12] | [13] | [14] | [15] | [16] | [17] | [18] | [19]
active: [6] 965 nM

Clc1cc(Cl)c(Cl)c(Cl)c1Cl
active: [6] 34700 nM
inactive: [1] | [2] | [20] | [3] | [4] | [5] | [7] | [8] | [9] | [10] | [11] | [12] | [14] | [15] | [16] | [17] | [18] | [19]

CCCCCCCCC(CO)CCCCCC (stereo not given)
inactive: [1] | [2] | [20] | [3] | [4] | [5] | [6] | [7] | [8] | [9] | [11] | [12] | [13] | [15] | [16] | [18] | [19]
active: [10] 2510 nM | [14] 2.01 µM | [17] 1360 nM

c1ccc2c(c1)[nH]c1ccccc12
inactive: [1] | [2] | [3] | [4] | [5] | [6] | [7] | [8] | [9] | [10] | [11] | [12] | [13] | [15] | [16] | [17] | [18] | [19]
active: [4] 126 nM | [9] 6870 nM

CCNc1nc(NC(C)(C)C)nc(OC)n1
inactive: [1] | [2] | [20] | [3] | [4] | [5] | [6] | [7] | [8] | [9] | [10] | [11] | [12] | [13] | [15] | [16] | [17] | [18] | [19]

CC1(C)CC(O)CC(C)(C)N1[O]
inactive: [1] | [2] | [20] | [3] | [4] | [5] | [6] | [7] | [8] | [9] | [10] | [11] | [12] | [14] | [15] | [16] | [17] | [18] | [19]

C=CC(=O)NCOCCCC
inactive: [1] | [2] | [20] | [3] | [4] | [5] | [6] | [7] | [8] | [9] | [10] | [11] | [12] | [15] | [16] | [17] | [18] | [19]

CCCCCC1=CCCC1=O
inactive: [1] | [2] | [20] | [3] | [5] | [6] | [7] | [8] | [9] | [10] | [11] | [12] | [13] | [15] | [16] | [17] | [18] | [19]
active: [4] 16 nM

Cc1ccc([N+](=O)[O-])cc1N
inactive: [1] | [2] | [20] | [3] | [4] | [5] | [6] | [7] | [8] | [9] | [10] | [11] | [12] | [13] | [15] | [16] | [17] | [18] | [19]

CCOC(=O)C1=NOC(c2ccccc2)(c2ccccc2)C1
inactive: [2] | [20] | [3] | [4] | [5] | [6] | [7] | [8] | [9] | [10] | [11] | [12] | [14] | [15] | [16] | [17] | [18] | [19]
active: [1] 3970 nM

COC(OC)(C(=O)c1ccccc1)c1ccccc1
active: [1] 16 nM
inactive: [2] | [20] | [3] | [4] | [5] | [6] | [7] | [8] | [9] | [10] | [11] | [12] | [15] | [16] | [17] | [18] | [19]

C[N+](C)(C)CCCNS(=O)(=O)C(F)(F)C(F)(F)C(F)(F)C(F)(F)C(F)(F)C(F)(F)C(F)(F)C(F)(F)F
inactive: [1] | [2] | [20] | [4] | [7] | [8] | [9] | [10] | [11] | [12] | [15] | [17] | [18] | [19]
active: [1] 44300 nM | [3] 30.7 µM and 20.8 µM | [4] 19600 nM | [6] 30 µM and 16.8 µM | [12] 54800 nM | [14] 30 µM and 43.7 µM | [18] 1100 nM
